# High-throughput results (PubChem)
# CCT chaperon mod – cytosolic chaperonin activity modulation. purified chaperonin ATPase assay, HTRF ADP detection, 30 min. activity change, % (no concentration beside the values), hits read low. 360,000 compounds, 0.3% hits. AID 651819; in the data active = activity change below about -30%
#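 TRiC at 40 or 20 nM final (batch-dependent) in 30 mM Tris pH 7.4, 100 mM KCl, 5 mM MgCl2, 1 mM DTT, with compound at single 76 uM and 10 uM ATP, 30 min at 37 deg C. ADP detected by HTRF Transcreener, 665/615 ratio.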
# Mm-Cpn inhibitor – M. maripaludis TRiC chaperonin inhibition. Potency, µM (series often up to 76.9 µM), actives largely listed as inhibitors. 330,000 compounds, 0.031% hits. purified Mm-Cpn ATPase, ADP Transcreener TR-FRET; active = well fitted inhibition curve with a large enough effect; inconclusive = small, poorly fitted or top-dose-only effect; note: nearly all actives have a fitted effect of over 80% in size
#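 Purified archaeal Mm-CPN (25nM final) preincubated 10 min at 37degC with compound, then 10uM ATP for 30 min at 37degC; ADP measured by HTRF Transcreener TR-FRET; buffer 30 mM TRIS pH 7.4, 100mM KCl, 5mM MgCl2, 1mM DTT.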
# gsp agonist – agonists of gsp mutant (McCune-Albright syndrome); gsp mutant cells, cAMP HTRF, 30 min; Potency, µM (doses to about 76.9 µM), actives largely listed as activators; 340,000 compounds, 0.13% hits; active = well fitted activation curve with a large enough effect; inconclusive = small, poorly fitted or top-dose-only effect, or another doubt; inactive = no such curve, though single readings can be large or run the other way; cell line not stated here;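 note: phosphodiesterase inhibitor Ro 20-1724 added with compounds to block cAMP breakdown; nearly all actives have a fitted effect of over 60% in size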
#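 Cells stably selected in G418 were plated at 2000/well, grown 16-24 hr, then given compounds in DMSO with the PDE inhibitor […] (300 uM solution added) for 30 min at 37C; cAMP was read by HTRF.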
# uPA generation – inhibitors of cell surface uPA generation | cell surface uPA generation assay, qHTS | Potency, µM (doses to about 38.3 µM), most hits filed as inhibitors | 330,000 compounds, 0.31% hits; active = well fitted inhibition curve with a large enough effect; inconclusive = small, poorly fitted or top-dose-only effect; inactive = no such curve, though single readings can be large or run the other way; tested in mouse RAW 264.7 cells; note: nearly all actives have a fitted effect of over 55% in size
# TSHR antag – human thyrotropin receptor antagonism. TSHR-expressing cells, TSH-stimulated cAMP HTRF, 2 h; active compounds read low. P16473. activity change, negative = inhibition, % at 11.5 µM. AID 504810. 330,000 compounds, 0.2% hits;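 active = activity change below a set negative limit, meaning inhibition stronger than a set level, cut at about -70% in these data; inconclusive = activity change between two set negative limits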
# Target sequence (P16473 whole entry, looked up): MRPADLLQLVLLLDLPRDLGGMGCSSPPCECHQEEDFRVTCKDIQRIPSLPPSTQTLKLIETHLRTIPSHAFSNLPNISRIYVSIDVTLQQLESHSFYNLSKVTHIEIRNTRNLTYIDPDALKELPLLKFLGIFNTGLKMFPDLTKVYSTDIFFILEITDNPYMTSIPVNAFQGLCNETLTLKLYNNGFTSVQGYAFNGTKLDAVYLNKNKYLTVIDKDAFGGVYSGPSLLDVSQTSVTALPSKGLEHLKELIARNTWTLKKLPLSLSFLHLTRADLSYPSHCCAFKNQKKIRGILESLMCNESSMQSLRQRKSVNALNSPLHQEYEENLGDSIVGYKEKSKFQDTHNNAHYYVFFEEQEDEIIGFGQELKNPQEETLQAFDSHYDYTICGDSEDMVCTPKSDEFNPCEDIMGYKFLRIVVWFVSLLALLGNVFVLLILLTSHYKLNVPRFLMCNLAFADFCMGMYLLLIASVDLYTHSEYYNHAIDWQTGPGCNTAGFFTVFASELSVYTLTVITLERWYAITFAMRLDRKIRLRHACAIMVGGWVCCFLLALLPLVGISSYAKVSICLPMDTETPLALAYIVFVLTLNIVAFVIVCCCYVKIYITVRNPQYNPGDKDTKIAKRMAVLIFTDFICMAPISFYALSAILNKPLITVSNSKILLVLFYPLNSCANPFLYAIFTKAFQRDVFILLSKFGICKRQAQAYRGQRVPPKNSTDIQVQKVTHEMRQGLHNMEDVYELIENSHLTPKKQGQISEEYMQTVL
#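 TSHR-expressing cells, 200/well, pre-treated with compound, then stimulated with EC80 TSH (4nM final) for 2 hours at 37 deg C. cAMP measured by competitive HTRF: anti-cAMP cryptate antibody in lysis buffer plus cAMP-d2, read after 30 minutes at room temperature.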
# gsp antagonist – antagonists of gsp mutant (McCune-Albright syndrome); Potency, µM (highest dose often 76.9 µM), actives largely listed as inhibitors; AID 624288; 340,000 compounds, 0.4% hits; gsp-mutant cells, cAMP HTRF, 30 min; calls by dose curve; cell line not stated here;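 note: intracellular cAMP measured with PDE inhibitor Ro 20-1724 present during compound exposure; nearly all actives have a fitted effect of over 65% in size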
#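 HTRF cAMP measurement after 30 min RT detection following 30 min, 37C compound treatment alongside […] (added as 300 uM solution) in G418-selected cells seeded at 2000/well and grown 16–24 h.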
# Numbers stand for hits; . = inactive; ? = inconclusive; / = no result shown; [ ] = remark or other dose. A selection: hits, their analogues and other compounds. The true share with any hit is near 1.2%.
SMILES,CCT chaperon mod,Mm-Cpn inhibitor,gsp agonist,uPA generation,TSHR antag,gsp antagonist
CC[n+]1c(/C=C/C=C/c2ccc(N(C)C)cc2)sc2ccccc21,.,?,.[15.4 µM],.,.,?
Cn1c(O)c(Cc2ccc(OCc3ccccc3)cc2)c(=O)n(C)c1=O,.,.,.,.,.,7.1µM
CCCCCCC(Cl)(Cn1ccnc1)c1ccccc1 (stereo unspecified),-35,/,.[15.4 µM],.,/,.
CC(C)(C#CC(=O)O)OOC(c1ccccc1)(c1ccccc1)c1ccccc1,.,.,.,.,.,.
COC1=CC(=O)OC(CCc2ccc3c(c2)OCO3)C1 (stereo unspecified),-32,/,/,.,/,.
Cc1ccc(N/C(N)=N/c2nc(CSc3nnc(C)s3)cc(=O)[nH]2)c(C)c1,.,.,.,3.5µM,.,.
CCOP(=S)(OCC)Oc1cc(C)oc(=O)c1,.,.,.,.,-70,.
Cc1ccc(-n2c(C)nc3ccccc3c2=O)c(C)c1,.,.,.,.,-72,.
CCOC(=O)CNC(=O)N1Cc2cc(-c3ccc(OC)cc3)ccc2-n2nncc2C1,.,/,/,/,/,/
Cc1ccc(-n2c(C)nc3ccccc3c2=O)cc1C,.,.,.,?,.,.
Cc1ccc(-n2c(O)c(C=Nc3ccc(S(N)(=O)=O)cc3)c(=O)[nH]c2=O)cc1,.,.,.,.,.,.
COc1cc(N2C(=O)CC(=O)NC2=O)cc(OC)c1OC,.,.,.[15.4 µM],.,-130,.
CC(=O)OC1(C)CC(C)C(=O)C(C(O)CC2CC(=O)NC(=O)C2)C1 (stereo unspecified),.,/,.,?,/,.
COC(=O)N1C(=O)[C@@](c2ccc(OC)cc2)(C(C)C)N1C(=O)OC,.,.,/,6.3µM,.,.
COc1cc(OC)c2c(-c3cccc(-c4ccc(N(C)C)cc4)c3)cc(=O)oc2c1,.,.,/,1µM,.,.
Nc1c(C(=O)Nc2ccc3c(c2)OCCO3)nnn1CCc1ccccc1,.,.,?,7.9µM,.,.
COC(=O)C1=C(c2ccc(-c3ccccc3)c(F)c2)C[C@@H]2CC[C@H]1N2C(=O)NCCNC(C)=O,.,.,.,.,.,.
O=P(O)(O)COc1ccccc1O,.,.,.,.,.,.
CN(C1=C(NC(=O)c2ccccc2)C(=O)c2ccccc2C1=O)C1CCS(=O)(=O)C1 (stereo unspecified),.,.,?,10µM,.,?
Cc1cc(NC(=O)CCC(=O)N2CCC3(CC2)OCCO3)no1,.,.,.,/,.,.
Cc1cccc(-n2ncc3c(NCc4cccnc4)ncnc32)c1,.,.,.,?,.,.
CCOc1ccc(N2C(=O)CC(=O)NC2=O)cc1,.,.,.[15.4 µM],.,.,.
C=CP(=O)(O)c1ccccc1,.,.,.,.,.,.
COc1ccc(-n2c(/C=C/c3ccc4c(c3)OCO4)nc3ccccc3c2=O)cc1,-40,.,.,.,.,.
O=C1NC(=O)C(=Cc2ccccc2OCCOc2ccc([N+](=O)[O-])cc2)C(=O)N1,-32,.,.,.,.,.
SMILES,CCT chaperon mod,Mm-Cpn inhibitor,gsp agonist,uPA generation,TSHR antag,gsp antagonist
CC1=CC2/C=C(\C)CCC(O)C(O)/C=C/C(=O)C23C(=O)NC(CC(C)C)C3C1C (stereo unspecified),.,/,.,1µM,?,.
O=C(c1ccc(CS(=O)(=O)c2ccc(Br)cc2)o1)N1CCC2(CC1)OCCO2,.,.,.,.,.,.
C[C@@H]1O[C@@H](O[C@@H]2C=C3CC[C@@H]4C(CC[C@]5(C)[C@@H](c6ccc(=O)oc6)CC[C@]45O)[C@@]3(C)CC2)[C@H](O)[C@H](O)[C@H]1O (stereo partly specified),.,.,/,.,-78,.
COc1cc([C@@H]2c3cc4c(cc3[C@@H](OC)[C@H]3COC(=O)[C@H]23)OCO4)cc(OC)c1O,.,.,.,1.6µM,.,.
COc1ccc(CN2CCCC(C(=O)c3sccc3C)C2)cc1O (stereo unspecified),.,.,?,.,.,.
C/C(=N\NC(=O)c1cc(-c2cccnc2)nc2ccccc12)c1ccc(O)cc1O,.,.,.,11µM,.,.
COc1ccc(N2C(=O)C(=O)N(c3ccc(OC)cc3)P2(=O)N(CCCl)CCCl)cc1,.,/,.,.,/,.
Oc1ccccc1/C=N/NP(=S)(c1ccccc1)c1ccccc1,.,.,.[15.4 µM],.,.,.
CCOP(=S)(OCC)Oc1cc(C)nc(C(C)C)n1,.,/,/,.,/,.
CCn1c(=O)cc(OCC(=O)N2CCC3(CC2)OCCO3)c2ccccc21,.,.,?,.,.,.
C#CCCC[C@@H]1OC(=O)CNC(=O)C([C@@H](C)CC)NC(=O)[C@@H]2CCCN2C(=O)C([C@@H](C)CC)OC(=O)[C@H](Cc2ccccc2)N(C)C(=O)[C@H](C(C)C)NC(=O)C1(C)C (stereo partly specified),.,/,/,/,/,/
CC1C(c2cccs2)=[N+]([O-])C(C)(C(=O)c2ccc(Cl)cc2)N1O (stereo unspecified),.,/,.,.,/,.
O=C(c1cc(F)ccc1F)C1CCCN(CCCc2ccccc2)C1 (stereo unspecified),-30,.,.[15.4 µM],.,.,.
Nc1cccc(-c2nc3ccc(C(=O)c4ccccc4)cc3[nH]2)c1,.,.,.,2µM,.,.
CCN1CCN(c2cc(C)c3cc(NC(=O)c4ccc(OC)c(OC)c4)ccc3n2)CC1,.,.,?,7.9µM,.,.
C/C=C(\C)C(=O)N[C@@H](c1ccccc1)[C@@H](O)C(=O)O[C@H]1C[C@@]2(O)[C@@H](OC(=O)c3ccccc3)C3[C@](C)(C(=O)[C@H](OC(C)=O)C(=C1C)C2(C)C)[C@@H](O)C[C@H]1OC[C@@]31OC(C)=O (stereo partly specified),.,.,/,.,.,.
Nc1ccccc1C(=O)OCC(=O)Nc1ccc(Br)cc1F,.,.,.,/,.,.
N#CC(C#N)=NNc1ccc(-n2ccc(C(F)(F)F)n2)cc1,.,.,?,.,-76,32µM
C[C@@H]1O[C@@H](O[C@H]2C[C@@H](O)[C@]3(CO)[C@@H]4C(CC[C@]3(O)C2)[C@@]2(O)CC[C@H]([C@@H]3COC(=O)C3)[C@@]2(C)C[C@H]4O)[C@H](O)[C@H](O)[C@H]1O (stereo partly specified),/,/,/,/,.,/
Cc1cccc(-n2c(/C=C/c3ccccn3)nc3ccccc3c2=O)c1,-38,.,.,.,.,.
Clc1ccc(C[n+]2c(-c3ccccc3)cc(-c3ccccc3)cc2-c2ccccc2)cc1,.,.,/,?,.,.
CC(C)Sc1nnc(OC(=O)N(C)C)n1-c1ccccc1,.,.,.[15.4 µM],.,.,.
CCN(CC)C(=O)CC(c1ccc(N(C)C)cc1)c1c(OC)cc(OC)c2c(-c3ccccc3)cc(=O)oc12 (stereo unspecified),.,.,/,?,.,.
Cc1ccc2[nH]c(C(=O)N/N=C/c3ccccc3O)c(C)c2c1,.,.,.,3.5µM,.,.
COC(=O)c1cc(=O)n(Cc2ccco2)c(=Nc2ccc(F)c(Cl)c2)s1,.,.,.,10µM,.,.
Cc1ccc(-n2c(/C=C/c3ccc4c(c3)OCO4)nc3ccccc3c2=O)cc1,/,.,/,/,.,/
C[C@@H]1O[C@@H](O[C@@H]2C=C3CCC4C(CC[C@]5(C)[C@@H](c6ccc(=O)oc6)CC[C@]45O)[C@@]3(C)CC2)[C@H](O)[C@H](O)[C@H]1O (stereo partly specified),.,.,/,.,-74,.
Cc1cn([C@@H](CCCCNC(=O)OC(C)(C)C)C(=O)NCCCCCCCCCCC(=O)N2CCN(C(=O)OC(C)(C)C)CC2)nn1,.,.,/,?,?,28µM
